Results: PubChem BioAssay (NCATS)
Results filed as inconclusive are left out. Unless noted, the call rests on the fitted dose curve; in most records, active means well fitted curve in either direction with a large enough effect (not every such curve was filed as active); inconclusive means small, poorly fitted or top-dose-only effect, or another doubt; inactive means flat fitted curve, though single readings scatter.

How the values were obtained:
[1] = AP1 Signaling Pathway (AID 357); settings: ME-180 AP-1-bla reporter, EGF-induced, beta-lactamase ratio, 5 h; at 17.2 µM (top of the series) unless noted;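 further: ME-180 reporter cells stimulated with EGF at its EC50 level; on the % scale 0 is the no-effect control and ±100 the full control effect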
How it was run: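 Read-out was the 460nm/530nm emission ratio (excitation 405nm) after CCF4 loading for 2.5 hours at room temperature. Cells carried an AP-1-driven beta-lactamase reporter, were stimulated with EC50 EGF plus compound for 5 hours, and AC50 values came from titrations.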

[2] = NFAT Signaling Pathway (AID 444); settings: Jurkat NFAT-bla M1, carbachol, beta-lactamase ratio, 5 h; at 17.2 µM (top of the series) unless noted;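 further: carbachol stimulus at about its EC50 of 1 µM final; on the % scale 0 is the no-effect control and ±100 the full control effect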
How it was run: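 Read-out: CCF4 FRET ratio (460 nm/530 nm) after 1 h RT dye loading, used for %activity and AC50 from titration series. Cells: Jurkat NFAT-β-lactamase/M1 line, treated with compound plus 1 uM carbachol for 5 h, 37 °C.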

[3] = Stat Signaling Pathway (AID 446); settings: ME-180 (cervical carcinoma) SIE beta-lactamase reporter, IL-6 stimulated, 5 h; at 17.2 µM (top of the series) unless noted;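 further: ME-180 cervical cancer cells given 40 pM IL-6 alongside compound; SIE-controlled beta-lactamase reporter measured as 460/530 nm FRET emission ratio; on the % scale 0 is the no-effect control and ±100 the full control effect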
How it was run: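 Overnight-plated ME-180 cells bearing a STAT Inducible Element beta-lactamase reporter; 5 h co-exposure to compound and 40 pM IL-6; values normalized to 300 pM IL-6 and 125 nM JAK inhibitor controls.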

[4] = molecular target: Glucocorticoid receptor (Homo sapiens) (UniProt P04150); experiment: GR-GFP Redistribution (AID 450;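 active means compounds whose dose series gives a full or clear partial fitted curve of increased nuclear translocation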; further: potency means the concentration at half of the fitted maximal effect)
Chain of Glucocorticoid receptor (Homo sapiens) (P04150 whole entry, looked up): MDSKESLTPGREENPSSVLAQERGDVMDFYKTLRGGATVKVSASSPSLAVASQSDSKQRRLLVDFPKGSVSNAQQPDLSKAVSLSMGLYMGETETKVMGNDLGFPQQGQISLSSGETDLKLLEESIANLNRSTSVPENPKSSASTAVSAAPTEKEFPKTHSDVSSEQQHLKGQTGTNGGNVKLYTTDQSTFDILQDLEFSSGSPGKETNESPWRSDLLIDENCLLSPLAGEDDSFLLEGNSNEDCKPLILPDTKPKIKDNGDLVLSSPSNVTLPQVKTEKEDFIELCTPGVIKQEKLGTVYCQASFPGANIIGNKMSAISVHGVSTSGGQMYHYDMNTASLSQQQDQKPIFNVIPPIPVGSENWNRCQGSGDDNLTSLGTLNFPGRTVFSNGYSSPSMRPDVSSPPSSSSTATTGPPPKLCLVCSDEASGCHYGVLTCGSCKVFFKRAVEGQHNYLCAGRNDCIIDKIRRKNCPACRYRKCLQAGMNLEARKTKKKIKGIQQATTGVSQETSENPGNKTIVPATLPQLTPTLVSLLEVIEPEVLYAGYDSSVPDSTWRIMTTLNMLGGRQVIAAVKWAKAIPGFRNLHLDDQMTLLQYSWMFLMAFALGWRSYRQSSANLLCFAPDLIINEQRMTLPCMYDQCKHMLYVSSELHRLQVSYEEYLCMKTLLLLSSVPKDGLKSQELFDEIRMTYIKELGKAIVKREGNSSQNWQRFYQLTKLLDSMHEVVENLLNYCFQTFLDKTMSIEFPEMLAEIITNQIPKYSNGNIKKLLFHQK

CN1CCc2c(sc3c2C(=O)NC(c2ccco2)N3)C1 (stereo not drawn)
inactive: activity change, negative = inhibition [1] -0.778% | activity change, negative = inhibition [2] -3.54% | activity, negative = inhibition [3] 23.6% | Potency [4] > 20.6 µM

CC1(C)CC(=O)C=C(NCc2ccncc2)C1
inactive: activity change, negative = inhibition [1] 10% | activity change, negative = inhibition [2] -8.43% | activity, negative = inhibition [3] 8.27% | Potency [4] > 20.6 µM

C[C@@H]1C[C@H](Nc2ccccc2)c2ccccc2N1C(=O)c1cccnc1
inactive: activity change, negative = inhibition [1] 5.62% | activity change, negative = inhibition [2] -3.58% | activity, negative = inhibition [3] -2.73% | Potency [4] > 20.6 µM

COc1ccc(-c2nnc3sc(COc4ccccc4)nn23)cc1
inactive: activity change, negative = inhibition [1] -22.1% | activity change, negative = inhibition [2] -15.2% | activity, negative = inhibition [3] -8.06% | Potency [4] > 20.6 µM

COC(=O)CC1SC(=O)NC1=O (stereo not drawn)
inactive: activity change, negative = inhibition [1] 6.96% | activity change, negative = inhibition [2] 5.58% | activity, negative = inhibition [3] 7.23% | Potency [4] > 20.6 µM

CC(=O)C1(C)OC(N)=C(C#N)C(c2ccccc2)C1(C#N)C#N (stereo not drawn)
inactive: activity change, negative = inhibition [1] 13.9% | activity change, negative = inhibition [2] -28.6% | activity, negative = inhibition [3] -4.54% | Potency [4] > 20.6 µM

CCCc1[nH]n(-c2nc3ccccc3s2)c(=O)c1C=NCCN1CCOCC1
inactive: activity change, negative = inhibition [1] -6.38% | activity change, negative = inhibition [2] -13.8% | activity, negative = inhibition [3] -4.13% | Potency [4] > 20.6 µM

CCOC(=O)c1cnn2c1[nH]c(=O)c1ccccc12
inactive: activity change, negative = inhibition [1] -8.34% | activity change, negative = inhibition [2] 9.32% | activity, negative = inhibition [3] 9.94% | Potency [4] > 20.6 µM

CC(=O)N[C@H]1C[C@@H]1c1ccccc1
inactive: activity change, negative = inhibition [1] 5.08% | activity change, negative = inhibition [2] -8.6% | activity, negative = inhibition [3] 12.8% | Potency [4] > 20.6 µM

OCCOCCNc1ncnc2c1cnn2-c1ccc(Cl)cc1
inactive: activity change, negative = inhibition [1] 9.08% | activity change, negative = inhibition [2] 0.366% | activity, negative = inhibition [3] 4.43% | Potency [4] > 20.6 µM

CCCCc1[nH]c(=O)c(C#N)c2c1CSC(C)(C)C2
inactive: activity change, negative = inhibition [1] 15.5% | activity change, negative = inhibition [2] -2.98% | activity, negative = inhibition [3] 3.1% | Potency [4] > 20.6 µM

Oc1oc(-c2ccccc2)nc1C=NCc1ccncc1
inactive: activity change, negative = inhibition [1] 1.8% | activity change, negative = inhibition [2] -8.61% | activity, negative = inhibition [3] 22.7% | Potency [4] > 20.6 µM

CCOC(=O)C1=C(C)NC(=O)NC1c1ccc2c(c1)OCO2 (stereo not drawn)
inactive: activity change, negative = inhibition [1] -4.59% | activity change, negative = inhibition [2] -26.9% | activity, negative = inhibition [3] -3.46% | Potency [4] > 20.6 µM

CCOC(=O)Cn1c(SC)nc2sc3c(c2c1=O)CC(C)(C)OC3
inactive: activity change, negative = inhibition [1] 3.62% | activity change, negative = inhibition [2] 10.2% | activity, negative = inhibition [3] -3.19% | Potency [4] > 20.6 µM

CC(=O)c1cc(C#N)c(SCc2ccncc2)nc1C
inactive: activity change, negative = inhibition [1] -9.02% | activity change, negative = inhibition [2] -4.04% | activity, negative = inhibition [3] -3.61% | Potency [4] > 20.6 µM

CSc1nc2sc3c(c2c2nncn12)CCC3
inactive: activity change, negative = inhibition [1] -7.57% | activity change, negative = inhibition [2] -18% | activity, negative = inhibition [3] -3.42% | Potency [4] > 20.6 µM

CCCCCOc1ccccc1C(=O)NCC(=O)O
inactive: activity change, negative = inhibition [1] 1.59% | activity change, negative = inhibition [2] 0.449% | activity, negative = inhibition [3] 9.43% | Potency [4] > 20.6 µM
